Assay outcomes (PubChem BioAssay)
Shn3 3UTR inh – Schnurri-3 reporter inhibition in Clone20 osteoblasts | Clone20 osteoblast Shn3 3'UTR firefly luciferase, 24 h | inhibition, % at 12.5 µM | hit rate 0.52% among 360,000;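 active = mean inhibition of at least 75% with every replicate also reaching 75%; inconclusive = mean inhibition at least 75% but some replicate below; inactive = mean inhibition below 75%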
Peg3 promoter – inhibitors of Peg3 promoter. HeLa PEG-Prom luciferase reporter, luminescence, overnight. inhibition, % at 20 µM. hit rate 1.7% among 360,000. AID 588405;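 active = inhibition of at least 50% at 20 µM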
EBV LMP1 NFkB – Epstein-Barr LMP1 NF-kappaB reporter inhibition | AID 504558 | hit rate 0.69% among 350,000 | LMP1-induced NF-kappaB luciferase reporter cells, luminescence | inhibition, % at 12.5 µM; in the data active = inhibition above about 41%; inconclusive = no clear call, values can overlap the other calls
KKLEB tox – CF airway cell cytotoxicity counter-screen; KKLEB CF airway cells viability, ATPlite luminescence, overnight; active compounds read low; cells stimulated with P. aeruginosa culture filtrate; activity change (cytotoxicity), % at 5 µM; hit rate 0.36% among 360,000;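 active = corrected activity change at or below -50% at 5 µM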
MITF TRPM1 inh – inhibitors of MITF-driven TRPM1 promoter in melanoma cells; SK-MEL-5 TRPM1 promoter luciferase, 24 h; inhibition, % at 12.5 µM; hit rate 0.83% among 330,000; AID 488899;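 active = mean inhibition across replicates of 60% or more, whatever share of single replicates reaches that level; inconclusive = some that reach 60%, reason not given; inactive = mean inhibition across replicates below 60%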
CF NFkB inh – cystic fibrosis NF-kB activation inhibition | inhibition, % at 5 µM | AID 588850 | KKLEB NF-kB-GFP reporter, PAF-induced, GFP fluorescence overnight | hit rate 0.86% among 360,000;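 active = at least 50% inhibition at 5 µM, scaled per plate between neutral and stimulator controls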;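 also: PAF is a Pseudomonas aeruginosa culture filtrate used as stimulus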
Of the large screens only hits and unclear results are named; the others gave an inactive call. This is a sample that favours compounds with a hit; in the whole collection about 2.9% have one here.

CC(C)(C)/C(O)=C(/C#N)c1nc2ccccc2[nH]1	none
CCN1/C(=C\c2ccc3cc(C)ccc3[n+]2CC)Sc2cc(C)c(C)cc21	Shn3 3UTR inh 89, MITF TRPM1 inh 73
O=C(Nc1ccccc1)c1cc(C2CCCCN2S(=O)(=O)Cc2cccc(C(F)(F)F)c2)on1 (stereo not drawn)	none (no result: EBV LMP1 NFkB, MITF TRPM1 inh)
O=C(Nc1ccccc1)c1ccc2c(c1)OCCO2	none
O=C(CCCn1c(=S)[nH]c2cc3c(cc2c1=O)OCO3)N1CCN(c2ccccc2)CC1	none
O=C1NC(Cc2ccc(O)cc2)c2nc3ccc(Cl)cc3c(=O)n2-c2cc3ccccc3cc21 (stereo not drawn)	Peg3 promoter 61 (no result: MITF TRPM1 inh)
COc1ccc(N2N=NN(C(C)C)C2=C(Cl)c2nnnn2-c2ccc(OC)cc2)cc1	EBV LMP1 NFkB 85
CCC/C=C/c1ccc(CN2C(CC(C)C)C(=O)N(Cc3cn(CCOCOC)nn3)CCS2(=O)=O)cc1 (stereo not drawn)	none (no result: MITF TRPM1 inh)
COc1ccc(NC(=O)Nc2cccc(F)c2)c(OC)c1	none
O=C(Nc1ccc2c(c1)OCCO2)c1ccccn1	EBV LMP1 NFkB 48.0
Nc1nc(N)c2[nH]c(=S)[nH]c2n1	none
CN1CCN(CCCNC(=O)c2ccc(/C=C3\Oc4ccccc4N(Cc4ccccc4F)C3=O)cc2)CC1	Peg3 promoter 69
CCCn1c(=N)n(CC(=O)c2ccc([N+](=O)[O-])cc2)c2ccccc21	Peg3 promoter 60
CCCS(=O)(=O)NC(=O)C1(C)CCN(C(=O)c2oc3ccccc3c2C)C1 (stereo not drawn)	none (no result: EBV LMP1 NFkB, MITF TRPM1 inh)
COC(=O)c1nn(-c2ccc(OC)cc2)c(=O)cc1O	none
CCNC(=S)Nc1ccc2cn[nH]c2c1	none
COc1ccc(CNC(=O)c2ccc(N3CCC4(CC3)CC(c3ccc(Cl)cc3)=NO4)c(NC(=O)Cc3ccc(F)cc3)c2)cc1	none
O=C(N/N=C/c1cccc2cccnc12)c1ccccc1O	Shn3 3UTR inh 92, MITF TRPM1 inh 69
COc1ccccc1CNC(=O)c1ccc2nc(C)c(N(C)Cc3ccc(NC(C)=O)cc3)n2c1	none (no result: EBV LMP1 NFkB, MITF TRPM1 inh)
CC(C)Sc1cc(N2CCOCC2)nc(-c2ccc(Cl)cc2)n1	none
CCN(CC)CCNC(=O)c1nn(-c2ccc(Cl)cc2)c2c1CCc1cc(OC)ccc1-2	Peg3 promoter 94
O=C(O)c1ccc(N/N=C/c2cc3cc4c(cc3nc2Cl)OCCO4)cc1	EBV LMP1 NFkB 42.2
CC(=O)Nc1cncc(-c2cccc(S(C)(=O)=O)c2)n1	none (no result: EBV LMP1 NFkB, MITF TRPM1 inh)
CN1CCN(C(=O)CCN2C(=O)/C(=C\c3ccccc3F)SC2=S)CC1	CF NFkB inh 55
Cc1c(C(=O)c2no[n+]([O-])c2C(=O)c2cnn(C)c2C)cnn1C	CF NFkB inh 63
O=[N+]([O-])c1ccc(-c2nc(Cl)c3c(n2)CCCC3)o1	none (no result: MITF TRPM1 inh)
O=Cc1ccc(N2CCCC2)c([N+](=O)[O-])c1	none
CN1C/C(=C/c2ccsc2)C(=O)/C(=C/c2ccsc2)C1	MITF TRPM1 inh 87
CN1C=C/C(=C\c2cc[n+](C)c3ccccc23)c2ccccc21	MITF TRPM1 inh 77, CF NFkB inh 56
Cc1ccc(C(O)c2ncc(-c3ccccc3)[nH]2)c(C)c1 (stereo not drawn)	none (no result: EBV LMP1 NFkB, MITF TRPM1 inh)
COc1cc(C(O)c2nc(-c3ccccc3OC)cs2)ccc1F (stereo not drawn)	none (no result: EBV LMP1 NFkB, MITF TRPM1 inh)
c1ccc2c(c1)OCCOCCOCCOCCOCCOc1ccccc1OCCOCCOCCO2	Shn3 3UTR inh 86
O=c1c2cnn(-c3ccccc3)c2nc(-c2cccs2)n1-c1ccc(Br)cc1	EBV LMP1 NFkB 42.7
C=C(C)COc1ccc(-c2n[nH]c(C)c2-c2ccc(OC)cc2)c(O)c1	Peg3 promoter 80
CCOc1cc(C=C(C(=O)OC)C(=O)OC)ccc1OCc1ccc([N+](=O)[O-])cc1	Shn3 3UTR inh 96, Peg3 promoter 107
C/C(=N\Nc1cc(N2CCOCC2)ncn1)c1ccccc1	none
CCC(=O)OCCNc1cc(Sc2nccn2C)c2nonc2c1[N+](=O)[O-]	Shn3 3UTR inh 89, Peg3 promoter 105, KKLEB tox -78, MITF TRPM1 inh 92, CF NFkB inh 89
CC(=O)OCC(=O)C1=CCC2C3CCC4=CC(=O)C=CC4(C)C3(F)C(OC(C)=O)CC12C (stereo not drawn)	none
O=C(CCl)N(c1ccccc1)C1CCS(=O)(=O)C1 (stereo not drawn)	Peg3 promoter 103.0, MITF TRPM1 inh inconclusive
Cc1cc(C)c2nc(N3CCC(C(=O)NCC4CCCO4)CC3)sc2c1 (stereo not drawn)	none
CC1=CC(=O)c2ccccc2C1=O	CF NFkB inh 62
N#Cc1c(Cl)nsc1NC(=O)c1ccccc1	CF NFkB inh 52
COc1cccc(-c2cnc(C(O)c3cc(C)cc(C)c3)[nH]2)c1 (stereo not drawn)	none (no result: EBV LMP1 NFkB, MITF TRPM1 inh)
CCC1CCCCN1S(=O)(=O)c1ccc(C(=O)Nc2nnc(-c3ccccc3Cl)o2)cc1 (stereo not drawn)	none
CC(=O)Nc1ccc2c(c1)Cc1c-2cc(Cl)c(NC(C)=O)c1Cl	none
COC1=CC(=O)c2nc(Cl)ccc2C1=O	Shn3 3UTR inh 98, Peg3 promoter 107, KKLEB tox -91, CF NFkB inh 83 (no result: EBV LMP1 NFkB, MITF TRPM1 inh)
CC1=C/C(=C(\c2ccc(O)c(C)c2)c2ccccc2S(=O)(=O)O)C=CC1=O	none
O=C(NCc1ccccc1)c1noc2c1CCCCC2	none
CCCCCCCCNS(=O)(=O)CCNCCc1ccccc1	none
CCCc1cc(=O)oc2cc(OCC(=O)NCCc3c[nH]c4ccccc34)ccc12	Peg3 promoter 57
CCc1nc(Nc2ccc(OC)c(OC)c2)c2nnn(Cc3ccccc3Cl)c2n1	MITF TRPM1 inh 71.2
CCc1nnc(NC(=O)c2nc(S(=O)(=O)Cc3cccc(C)c3)ncc2Cl)s1	Shn3 3UTR inh 97, Peg3 promoter 109, EBV LMP1 NFkB 66, KKLEB tox -90, MITF TRPM1 inh 76, CF NFkB inh 90
COc1ccc(Nc2nc(Nc3ccc(OC)cc3)nc(-n3[nH]c(=O)c(C)c3C)n2)cc1	Shn3 3UTR inh 81, CF NFkB inh 87
CCC1CCCCN1S(=O)(=O)c1ccc(NC(=O)c2nc(S(C)(=O)=O)ncc2Cl)cc1 (stereo not drawn)	Shn3 3UTR inh 96.5, Peg3 promoter 106.6, KKLEB tox -74.1, MITF TRPM1 inh 104.5, CF NFkB inh 87.4
CCCCNC(=O)C1(C)CCCCCN1Cc1cc2ccccc2o1 (stereo not drawn)	none (no result: EBV LMP1 NFkB, MITF TRPM1 inh)
CCCCC(CC)COP(=O)(OCC(CC)CCCC)OCC(CC)CCCC (stereo not drawn)	none
COC(=O)C1=C(C(=O)OC)[C@@H]2N(C)c3ccccc3[C@@]23C[C@@H](C(=O)OC)N(C(=O)c2ccc(Br)cc2)C3=N1	Peg3 promoter 82
CCOc1cccc(C(c2c(C)n(C)n(-c3ccccc3)c2=O)c2c(C)n(C)n(-c3ccccc3)c2=O)c1OC	none (no result: MITF TRPM1 inh)
CC1(C)C(=O)N(c2ccccc2)C1c1ccccc1O (stereo not drawn)	Peg3 promoter 52.5
COc1ccc(N2CCN(C(=O)COC(=O)c3nc(Cl)ccc3Cl)CC2)cc1	none (no result: MITF TRPM1 inh)
